Measured values: PubChem BioAssay AID463173 (ICCB-Longwood Screening Facility, Harvard Medical School, 2010)
The whole screen tested about 52,000 compounds, of which about 4,300 (8.3%) were called active. Cut-off read from the data, not from the text of the source: active = survival mostly below about 52% (no sharp cut-off); inactive = mostly above about 56%. The list comes from a sample in which actives are over-represented; it also holds similar structures and randomly drawn compounds.

tested on: DeltatarO mutant; assay: growth inhibition of S. aureus wild type versus tarO mutant, primary screen, teichoic acid synthesis inhibitors, RN4220, OD600 (AID 463173); details: OD600, 18 h, hits give low values, screened at 18.75 µg/mL (by protocol)

Row | Structure (SMILES) | survival
1 | CCOc1ccccc1CNC(=O)CN1C(=O)CCCc2ccccc21 | 86% (inactive)
2 | CCc1ccccc1NC(=O)c1nnn(-c2ccc(F)cc2)c1C | 74% (inactive)
3 | COc1cc(-c2cc(OC)c3c(C)oc(C)c3c(=O)c2)ccc1OC(=O)c1ccc(C)cc1 | 88% (inactive)
4 | COc1ccc(-c2nc3ccccc3s2)cc1NC(=O)c1ccc(C#N)cc1F | 168% (inactive)
5 | O=C(c1ccc(-n2cnnn2)cc1)N(C1CCCCC1)C1CCCCC1 | 93% (inactive)
6 | O=C(CSc1n[nH]c(-c2ccc(F)cc2)n1)N1CCN(c2ccc(F)cc2)CC1 | -5% (active)
7 | COc1cc(CN(C(=O)c2ccc(Cl)cc2)C2CCS(=O)(=O)C2)cc(OC)c1OC (stereo not given) | 69% (inactive)
8 | Cc1cccc(C)c1-n1ncc(C(=O)NCCN2CCOCC2)c1C1CCN(C(=O)OC(C)(C)C)CC1 | 101% (inactive)
9 | COCC(=O)NCc1ccc2c(c1)OCO2 | 104% (inactive)
10 | O=C(c1cc2ccc3cccnc3c2[nH]1)N1CCN(c2cccc(C(F)(F)F)c2)CC1 | 0% (active)
11 | COc1ccc(C(=O)Nc2ccc(-c3nc4ncccc4o3)cc2)cc1 | 78% (inactive)
12 | Cc1ccc(CNC(=O)CCCN2C(=O)CCn3nc(-c4cn(C)c5ccccc45)cc32)cc1 | 87% (inactive)
13 | Clc1cccc(CNCCCSc2nnnn2-c2ccccc2)c1 | 68% (inactive)
14 | Cc1cccc(CNS(=O)(=O)c2ccc(-c3cnc(C4CC4)o3)cc2)c1 | 52% (active)
15 | O=C1CC(c2nnc(Cc3ccc(F)cc3Cl)o2)CN1c1ccccc1 (stereo not given) | 133% (inactive)
16 | CC(=NC1CC1)C1=C(O)c2ccccc2C1=O | 92% (inactive)
17 | COc1ccc(C(=O)Nc2ccc3oc(-c4ccc5ccccc5c4)nc3c2)cc1Br | 63% (inactive)
18 | CCN(CC)S(=O)(=O)c1nnc(NC(=O)COc2ccc(Cl)cc2)s1 | 87% (inactive)
19 | Nc1nc(CSc2ccccn2)nc(Nc2ccccc2)n1 | 97% (inactive)
20 | COCCCN1C(=O)c2[nH]nc(-c3ccccc3O)c2C1c1ccc(OCc2ccccc2)cc1 (stereo not given) | 8% (active)

Row | Structure (SMILES) | survival
21 | O=C(NCCc1ccc(Cl)cc1)c1ccc(CS(=O)Cc2cccc(Cl)c2)o1 (stereo not given) | 38% (active)
22 | Cc1cccc(NC(=O)C2CCN(S(=O)(=O)c3cccc4nsnc34)CC2)c1C | 88% (inactive)
23 | CCOc1cccc(CC(=O)N2CCc3c([nH]c4ccccc34)C2c2ccc(SC)cc2)c1OCC (stereo not given) | 107% (inactive)
24 | O=C(NCCc1ccc(Cl)cc1)c1ccc2c(c1)N(Cc1ccc(Cl)cc1)C(=O)CS2 | 50% (inactive)
25 | CCN1CCc2c(sc(-n3cccc3)c2C(C)NC(=O)Nc2ccc(Br)cc2)C1 (stereo not given) | 102% (inactive)
26 | COc1ccc2c(Sc3ccccc3)c(C(=O)NCCc3ccc(Cl)cc3)[nH]c2c1 | 98% (inactive)
27 | CCCN1C(=O)C2(c3ccccc31)c1c(oc3ccccc3c1=O)C(=O)N2CCCOC(C)C (stereo not given) | 48% (inactive)
28 | Cn1c(=S)[nH]c2c(c1=O)C1(CCCC1)Cc1ccccc1-2 | 80% (inactive)
29 | O=C(CCSCCc1ccccn1)Nc1ccc(Cl)cc1 | 47% (active)
30 | Cc1ccc(-n2cc(C(=O)Oc3cccc(C)c3)c3ccccc3c2=O)cc1 | 69% (inactive)
31 | Cc1c(NC(=O)C(C)(C)Oc2ccc(Cl)cc2)cccc1-c1nc2ccccc2o1 | 2% (active)
32 | Cc1ccc(C)c(Cn2nnc(C(=O)NCc3ccc(Cl)cc3Cl)c2N)c1 | 62% (inactive)
33 | CCOc1ccc(Nc2c(S(=O)(=O)c3ccc(C)cc3)cnc3ccccc23)cc1 | 43% (active)
34 | Cc1ccc(-n2ncc(C(=O)NCCCN3CCN(C)CC3)c2C2CCN(C(=O)OC(C)(C)C)CC2)cc1 | 96% (inactive)
35 | CCN(CC)C(=O)C1CCN(C(=O)c2cnn(-c3ccccc3)c2-n2cccc2)CC1 | 83% (inactive)
36 | CC(=O)c1ccc(Oc2nc(C)nc3c2oc2ccccc23)cc1 | 92% (inactive)
37 | O=C(NCc1cccs1)c1nn(-c2ccccc2)nc1CO | 84% (inactive)
38 | CCOc1ccc(N2C(=O)CC(N3CCCCC3CC)C2=O)cc1 (stereo not given) | 53% (active)
39 | Oc1ccccc1Nc1nc2ccccc2n2nnnc12 | 80% (inactive)
40 | Cc1cccc(NC(=O)Cn2c(=O)c3cccn3c3ccccc32)c1C | 43% (active)

Row | Structure (SMILES) | survival
41 | Cc1cccc(N2CCN(C(c3ccc(F)cc3)c3nnc(-c4ccccc4)o3)CC2)c1C (stereo not given) | 39% (active)
42 | CCOC(=O)C1=CN(O)/C(=C\N=O)C=C1 | 78% (inactive)
43 | CCOc1ccc(/C=C/c2nc3ccccc3n2S(=O)(=O)c2ccc(Br)cc2)cc1 | 59% (inactive)
44 | Cc1cc(C)c(NC(=O)C(C)n2nc(-c3ccc(C)c(C)c3)ccc2=O)c(C)c1 (stereo not given) | 63% (inactive)
45 | COc1ccccc1CNC(=O)Cn1c(=O)oc2cc(S(=O)(=O)N3CCC(C)CC3)ccc21 | 143% (inactive)
46 | Cc1ccc(C)c(NC(=O)CSc2nc(-c3ccccc3Cl)nc3c2Cc2c(CO)cnc(C)c2O3)c1 | 118% (inactive)
47 | COc1ccccc1Nc1c2c(nc3ccc(NC(=O)c4ccc(OC)c(OC)c4)cc13)CCCC2 | 59% (inactive)
48 | COc1ccc(C(CC(=O)Nc2cc(OC)c(OC)c(OC)c2)N2Cc3ccccc3C2=O)cc1 (stereo not given) | 57% (inactive)
49 | COc1ccc(Cn2nnnc2C(c2ccccn2)N2CCc3ccccc3C2)cc1 (stereo not given) | 74% (inactive)
50 | CC(=O)c1c(C)oc2ccc(NS(=O)(=O)c3ccc(C(C)C)cc3)cc12 | 78% (inactive)
51 | CCOc1ccccc1-c1nc(SCC(=O)c2ccc(OC)c(Br)c2)n[nH]1 | 53% (inactive)
52 | COc1ccc(C2=C(Nc3ccc(Br)c(C)c3)c3ccccc3C2=O)cc1 | 0% (active)
53 | COc1cccc(C(=O)Nc2ccc(-c3nc4ccc(C)cc4s3)cc2)c1OC | 49% (inactive)
54 | CC(=O)C1=C(c2ccc(Cl)c(Cl)c2)N(C(C)=O)n2c(nnc2-c2ccccc2)S1 | 94% (inactive)
55 | CN1C(C(=O)Nc2ccc(OC(F)(F)F)cc2)=CC(c2ccc3c(c2)OCO3)=NS1(=O)=O | 80% (inactive)
56 | O=C(Nc1nnc(N2CCCCCC2)s1)Nc1ccccc1C(F)(F)F | 80% (inactive)
57 | COc1ccc(NC(c2nnc(-c3ccccc3)o2)c2ccccc2F)cc1Cl (stereo not given) | 59% (inactive)
58 | Cc1cc(C)cc(NC(=O)Cn2c(=O)n(CC(=O)NCCc3ccccc3)c(=O)c3ccccc32)c1 | 62% (inactive)
59 | CC1CCC(NC(=O)c2ccc3c(c2)N(Cc2ccccc2F)C(=O)c2ccccc2S3(=O)=O)CC1 (stereo not given) | 74% (inactive)
60 | Cc1ccc(NC(=O)/C(C#N)=C/c2ccc(-c3ccc(Cl)c(C(=O)O)c3)o2)cc1C | 70% (inactive)
